Assay results published in PubChem BioAssay (NCATS).
Results filed as inconclusive are left out. Activity calls are given as the source filed them. Calls come from the whole dose curve; as a rule, active = well fitted inhibition curve with a large enough effect; inconclusive = small, poorly fitted or top-dose-only effect; inactive = flat fitted curve, though single readings scatter.

What was measured:
Experiment in all cases: qHTS profiling for inhibitors of Plasmodium falciparum proliferation (AID 504749); note: nearly all actives have a fitted effect of over 60% in size
CP237 = conditions: P. falciparum in erythrocytes, SYBR Green DNA, 72 h; series mostly up to 28.7 µM
Outline: (§1)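 Three-day growth assay of blood-stage parasites in erythrocytes (0.3% parasitemia, 2.5% hematocrit) at 37 C, 5% CO2, quantified by SYBR Green DNA staining after overnight detergent lysis.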

CP238 = conditions: P. falciparum in erythrocytes, SYBR Green DNA, 72 h; series mostly up to 28.7 µM
Outline: as §1

CP247 = conditions: P. falciparum in erythrocytes, SYBR Green DNA, 72 h; series mostly up to 28.7 µM
Outline: as §1

CP250 = conditions: P. falciparum in erythrocytes, SYBR Green DNA, 72 h; series mostly up to 12.8 µM
Outline: as §1

CP252 = conditions: P. falciparum in erythrocytes, SYBR Green DNA, 72 h; series mostly up to 12.8 µM
Outline: as §1

CP256 = conditions: P. falciparum in erythrocytes, SYBR Green DNA, 72 h; series mostly up to 28.7 µM
Outline: as §1

CP260 = conditions: P. falciparum in erythrocytes, SYBR Green DNA, 72 h; series mostly up to 28.7 µM
Outline: as §1

CP262 = conditions: P. falciparum in erythrocytes, SYBR Green DNA, 72 h; series mostly up to 28.7 µM
Outline: as §1

CP265 = conditions: P. falciparum in erythrocytes, SYBR Green DNA, 72 h; series mostly up to 12.8 µM
Outline: as §1

CP268 = conditions: P. falciparum in erythrocytes, SYBR Green DNA, 72 h; series mostly up to 28.7 µM
Outline: as §1

CP269 = conditions: P. falciparum in erythrocytes, SYBR Green DNA, 72 h; series mostly up to 28.7 µM
Outline: as §1

CP286 = conditions: P. falciparum in erythrocytes, SYBR Green DNA, 72 h; series mostly up to 28.7 µM
Outline: as §1

CP291 = conditions: P. falciparum in erythrocytes, SYBR Green DNA, 72 h; series mostly up to 28.7 µM
Outline: as §1

CP297 = conditions: P. falciparum in erythrocytes, SYBR Green DNA, 72 h; series mostly up to 28.7 µM
Outline: as §1

CP305 = conditions: P. falciparum in erythrocytes, SYBR Green DNA, 72 h; series mostly up to 28.7 µM
Outline: as §1

CP315 = conditions: P. falciparum in erythrocytes, SYBR Green DNA, 72 h; series mostly up to 28.7 µM
Outline: as §1

CP325 = conditions: P. falciparum in erythrocytes, SYBR Green DNA, 72 h; series mostly up to 28.7 µM
Outline: as §1

CP329 = conditions: P. falciparum in erythrocytes, SYBR Green DNA, 72 h; series mostly up to 28.7 µM
Outline: as §1

CP335 = conditions: P. falciparum in erythrocytes, SYBR Green DNA, 72 h; series mostly up to 12.8 µM
Outline: as §1

DFO2036 = conditions: P. falciparum in erythrocytes, SYBR Green DNA, 72 h; series mostly up to 28.7 µM
Outline: as §1

DIV14 = conditions: P. falciparum in erythrocytes, SYBR Green DNA, 72 h; series mostly up to 28.7 µM
Outline: as §1

DIV17 = conditions: P. falciparum in erythrocytes, SYBR Green DNA, 72 h; series mostly up to 28.7 µM
Outline: as §1

DIV30 = conditions: P. falciparum in erythrocytes, SYBR Green DNA, 72 h; series mostly up to 28.7 µM
Outline: as §1

Dd2 = conditions: P. falciparum in erythrocytes, SYBR Green DNA, 72 h; series mostly up to 28.7 µM
Outline: as §1

ECU = conditions: P. falciparum in erythrocytes, SYBR Green DNA, 72 h; series mostly up to 28.7 µM
Outline: as §1

FAB9 = conditions: P. falciparum in erythrocytes, SYBR Green DNA, 72 h; series mostly up to 28.7 µM
Outline: as §1

GB4 = conditions: P. falciparum in erythrocytes, SYBR Green DNA, 72 h; series mostly up to 28.7 µM
Outline: as §1

HB3 = conditions: P. falciparum in erythrocytes, SYBR Green DNA, 72 h; series mostly up to 28.7 µM
Outline: as §1

ICS = conditions: P. falciparum in erythrocytes, SYBR Green DNA, 72 h; series mostly up to 28.7 µM
Outline: as §1

JCK = conditions: P. falciparum in erythrocytes, SYBR Green DNA, 72 h; series mostly up to 28.7 µM
Outline: as §1

N140 = conditions: P. falciparum in erythrocytes, SYBR Green DNA, 72 h; series mostly up to 28.7 µM
Outline: as §1

P93_24 = conditions: P. falciparum in erythrocytes, SYBR Green DNA, 72 h; series mostly up to 28.7 µM
Outline: as §1

P94_40 = conditions: P. falciparum in erythrocytes, SYBR Green DNA, 72 h; series mostly up to 28.7 µM
Outline: as §1

PAD = conditions: P. falciparum in erythrocytes, SYBR Green DNA, 72 h; series mostly up to 28.7 µM
Outline: as §1

PC15 = conditions: P. falciparum in erythrocytes, SYBR Green DNA, 72 h; series mostly up to 28.7 µM
Outline: as §1

PC26 = conditions: P. falciparum in erythrocytes, SYBR Green DNA, 72 h; series mostly up to 28.7 µM
Outline: as §1

PC49 = conditions: P. falciparum in erythrocytes, SYBR Green DNA, 72 h; series mostly up to 28.7 µM
Outline: as §1

SC27B = conditions: P. falciparum in erythrocytes, SYBR Green DNA, 72 h; series mostly up to 28.7 µM
Outline: as §1

TAB109 = conditions: P. falciparum in erythrocytes, SYBR Green DNA, 72 h; series mostly up to 12.8 µM
Outline: as §1

TAB113 = conditions: P. falciparum in erythrocytes, SYBR Green DNA, 72 h; series mostly up to 28.7 µM
Outline: as §1

TAB165 = conditions: P. falciparum in erythrocytes, SYBR Green DNA, 72 h; series mostly up to 28.7 µM
Outline: as §1

W2 = conditions: P. falciparum in erythrocytes, SYBR Green DNA, 72 h; series mostly up to 12.8 µM
Outline: as §1

Measured: Potency

C[C@]12CC[C@H](OS(=O)(=O)O)CC1=CCC1C2CC[C@]2(C)C(=O)CC[C@@H]12 (some centres not stated)
inactive: all assays above
